A selection: hits, their analogues and other compounds. The true share with any hit is near 2.3%.
miR-21 reporter – qHTS Assay for Modulators of miRNAs and/orActivators of miR-21; HeLa miR-21 FLuc reporter, luciferase, 48 h; Potency, µM (doses to about 38.3 µM), inactives show at the highest dose activity change, positive = activation, usual class: activators; 340,000 tested, under 10 active; AID 2288, 2010;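 further: % of control where 0% means no effect; miR-21 action dims this reporter so a rising signal means less miR-21 action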
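Luminescence from a firefly luciferase reporter carrying a miR-21 binding site downstream, stably expressed under a CMV promoter in HeLa cells that make miR-21 endogenously, reports miRNA modulation after 48 h compound exposure up to approximately 40uM final.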
Nrf2 ARE act – qHTS of Nrf2 Activators; AREc32 ARE-luciferase reporter (MCF7-derived line), luminescence, 24 h; Potency, µM (highest dose often 46.1 µM), without a hit: top-dose activation, actives largely listed as activators; actives 0.31% (n = 410,000); further: potency means the concentration at half of the fitted maximal effect; % of control where 0% means no effect; nearly all actives have a fitted effect of over 65% in size
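Steps: seed AREc32_Fluc cells (1000/well, 5% FBS OPTI-MEM); incubate overnight at 37 deg C; add 23 nL compound; incubate 24 hr; add Steady-Glo; hold 30 min RT; read luminescence.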
Glioma ERSR ind – qHTS for Inducers of the Endoplasmic Reticulum Stress Response (ERSR) in Human Glioma: qHTS; U87-MG GRP78 promoter luciferase reporter, 16 h; Potency, µM, without a hit: at the highest dose activation, actives largely listed as activators; actives 0.02% (n = 420,000); further: potency means the concentration at half of the fitted maximal effect; series mostly up to about 76 µM; % of control where 0% means no effect; nearly all actives have a fitted effect of over 35% in size
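Stably transfected U87-MG glioma cells carrying a GRP78-based luciferase sensor; 16 h compound incubation. Luminescence end-point read 10 min after Bright-Glo addition at room temperature.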
A549 viability – Nrf2 qHTS screen for inhibitors: counterscreen for cytotoxicity; A549 ARE-Fluc cells, CellTiter-Fluor viability, 18-24 h; actives 0.16% (n = 390,000); Potency, µM (series often up to 46 µM), without a hit: at the highest dose activity change, negative = cytotoxicity, hits mostly inhibitors; AID 504648, 2011; further: potency means the concentration at half of the fitted maximal effect; on the % scale 0 is the no-effect control and ±100 the full control effect
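Cytotoxicity counterscreen: CellTiter-Fluor fluorescence was measured in A549 ARE_Fluc cells after 18-24 h of compound exposure in a concentration series. The subsequent BugLite luminescent read reports ARE-luciferase activity.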
Mito fusion act – qHTS Assay for Small Molecule Inhibitors of Mitochondrial Division or Activators of Mitochondrial Fusion. actives 0.23% (n = 320,000). Potency, µM (top dose mostly 46.1 µM), for the others: at the top dose growth rescue (activation), actives largely listed as activators. S. cerevisiae fusion-defective mutant growth rescue, CellTiterGlo 48 h; further: potency means the concentration at half of the fitted maximal effect; % of control where 0% means no effect; nearly all actives have a fitted effect of over 45% in size
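Growth-rescue viability read-out: after 48 h at the non-permissive 37C in glycerol/ethanol YPEG, yeast mitochondrial fusion mutants are measured by CellTiterGlo luminescence; compounds (23 nl pinned per well) restoring growth score as division inhibitors or fusion activators.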
Nrf2 block – Nrf2 qHTS screen for inhibitors; A549 ARE-Fluc reporter, luciferase luminescence, 18-24 h; Potency, µM (top dose mostly 46 µM), for the others: at the highest dose activity change, negative = inhibition, actives largely listed as inhibitors; actives 2.1% (n = 360,000); AID 504444, 2011; further: potency means the concentration at half of the fitted maximal effect; on the % scale 0 is the no-effect control and ±100 the full control effect; nearly all actives have a fitted effect of over 60% in size
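In this cell-based qHTS, ARE-driven firefly luciferase in A549 cells reports Nrf2 activity; the luminescent signal after BugLite lysis is the measured value, with a prior CellTiter-Fluor read for cell health.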
Numbers without * were called inactive; [ ] = another dose, or the depositor's remark. The call rests on the fitted dose curve; in most records, active means well fitted curve in the direction sought with a large enough effect; inconclusive means small, poorly fitted or top-dose-only effect, or another doubt; inactive means no such curve, though single readings can be large; an effect the other way counts as inactive or inconclusive.

What do the screens show for `Cc1ccc(C)c2[nH]c(=O)c(CN(Cc3ccco3)C(=O)Nc3ccccc3)cc12`?
miR-21 reporter: 18.7%; Nrf2 ARE act: 0.8%; Glioma ERSR ind: -7.3%; A549 viability: -13.0%; Mito fusion act: 14.1µM*; Nrf2 block: inconclusive

What do the screens show for `COc1ccccc1N1CCN(C(=O)Cn2cnc3sc(C)c(S(=O)(=O)N4CCC(C)CC4)c3c2=O)CC1`?
miR-21 reporter: 11.2%; Nrf2 ARE act: -0.9%; Glioma ERSR ind: -1.8%; A549 viability: 1.8%; Nrf2 block: 6.9%[9.27 µM]

What do the screens show for `CN(N)c1nc(C(F)(F)F)nc2ccccc12`?
miR-21 reporter: 15.4%; Nrf2 ARE act: -0.4%; Glioma ERSR ind: -4.0%; A549 viability: 0.5%; Mito fusion act: 0.2%; Nrf2 block: -10.1%

What do the screens show for `Cc1cc(OCC(=O)N2CCc3ccccc3C2)c2c(-c3ccccc3)cc(=O)oc2c1`?
miR-21 reporter: 0.0%; Nrf2 ARE act: 2.0%; Glioma ERSR ind: 2.0%; A549 viability: -18.8%; Mito fusion act: inconclusive; Nrf2 block: 16.4µM*

How did Clc1nc2sccn2c1/C=N/n1cnc2ccccc21 do in these assays?
miR-21 reporter: -34.7%; Nrf2 ARE act: 3.16µM*; Glioma ERSR ind: 2.4%; A549 viability: 3.0%; Mito fusion act: 6.9%; Nrf2 block: inconclusive

Results for Cc1cc(C)cc(NC(=O)CSc2nnc(-c3ccccc3)n2N)c1 ?
miR-21 reporter: -0.9%; Nrf2 ARE act: 1.1%; Glioma ERSR ind: 6.0%; A549 viability: 7.2%; Mito fusion act: 0.631µM*; Nrf2 block: inconclusive

Results for NC(=S)N/N=C/c1ccc(-n2nncc2-c2ccc(Cl)cc2)cc1 ?
miR-21 reporter: -10.9%; Nrf2 ARE act: inconclusive; Glioma ERSR ind: -2.1%; A549 viability: 2.9%; Mito fusion act: 22.4µM*; Nrf2 block: -10.3%

Results for CCn1c(SCC(=O)Nc2nnc(C)s2)nnc1-c1ccco1 ?
miR-21 reporter: 0.9%; Nrf2 ARE act: -0.3%; Glioma ERSR ind: 3.1%; A549 viability: -6.6%; Mito fusion act: -2.7%; Nrf2 block: -5.0%

What do the screens show for `Cc1ccc(N(C(=O)CCl)C(C(=O)NC2CCCCC2)c2cccnc2)cc1C` (configuration not stated)?
miR-21 reporter: 29.5%; Nrf2 ARE act: 14.1µM*; Glioma ERSR ind: -9.8%; A549 viability: -6.9%; Mito fusion act: 0.3%; Nrf2 block: -10.3%

How did Cc1ccc(/C=C/C2=NN(Cc3ccccc3Cl)C(=O)CC2)cc1 do in these assays?
miR-21 reporter: -6.3%; Nrf2 ARE act: -0.4%; Glioma ERSR ind: 4.7%; A549 viability: 0.9%; Mito fusion act: 19.3%; Nrf2 block: -16.5%

Results for CCOP(=O)(OCC)c1ccccc1OCP(C)(=O)COc1ccccc1P(=O)(OCC)OCC ?
miR-21 reporter: -1.1%; Nrf2 ARE act: -0.6%; Glioma ERSR ind: -4.9%; A549 viability: -14.2%; Mito fusion act: 2.6%; Nrf2 block: 1.1%

Results for CC(C)[C@@H](CO)N(C)S(=O)(=O)c1ccccc1Br ?
Nrf2 ARE act: -1.0%; Glioma ERSR ind: -2.9%; A549 viability: 9.3%; Nrf2 block: 1.8%

Results for CCOC(=O)c1cnc(SCC(=O)Nc2sc(C)c(C)c2C#N)nc1N ?
miR-21 reporter: -1.8%; Nrf2 ARE act: 2.2%; Glioma ERSR ind: -5.1%; A549 viability: inconclusive; Mito fusion act: 0.4%; Nrf2 block: 9.2µM*

Source: PubChem (National Center for Advancing Translational Sciences (NCATS))
